# Source: PubChem
# An excerpt weighted towards active compounds, which were near 3.3% of everything screened.
# RE007 growth inh: less growth of the S. pombe RE007 Vpr strain; AID 651644; S. pombe RE007 Vpr strain, BacTiter-Glo ATP luminescence, 24 h; hit rate 0.21% among 360,000; Potency, µM (highest dose often 92.2 µM), inactives show top-dose activity change, negative = less growth, hits mostly inhibitors; active = well fitted falling curve with a large enough effect; inconclusive = small, poorly fitted or top-dose-only effect; inactive = no such curve, though single readings can be large or run the other way; note: % is set by controls: 0 for no effect and ±100 for the full control effect; nearly all actives have a fitted effect of over 50% in size
#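 Fission yeast RE007 carrying one integrated HIV-1 vpr copy, seeded at OD 0.01 in PMG+AL medium with 23 nL pinned compound. Grown 24 h at 30 degrees; viability read by BacTiter-Glo luminescence after 5 min.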
# SARS PLpro yeast: inhibitors of SARS-CoV papain-like protease in yeast; S. cerevisiae expressing SARS-CoV PLpro, growth rescue; Potency, µM (highest dose often 32.9 µM), inactives show top-dose activity, positive = growth rescue, actives largely listed as activators; hit rate 0.19% among 330,000; calls by dose curve; note: 0% is about no effect; nearly all actives have a fitted effect of over 55% in size
# AmpC inh detg: AmpC beta-lactamase inhibition with detergent present; Potency, µM (titrated, usually from 114 µM), for the others: at the highest dose activity change, negative = inhibition, hits mostly inhibitors; hit rate 0.041% among 370,000; AmpC hydrolysis of nitrocefin, absorbance 480 nm, 0.01% Triton; P00811;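 note: 0% = no-compound wells and -100% = no-enzyme wells; nearly all actives have a fitted effect of over 25% in size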
# Target sequence (P00811 whole entry, looked up): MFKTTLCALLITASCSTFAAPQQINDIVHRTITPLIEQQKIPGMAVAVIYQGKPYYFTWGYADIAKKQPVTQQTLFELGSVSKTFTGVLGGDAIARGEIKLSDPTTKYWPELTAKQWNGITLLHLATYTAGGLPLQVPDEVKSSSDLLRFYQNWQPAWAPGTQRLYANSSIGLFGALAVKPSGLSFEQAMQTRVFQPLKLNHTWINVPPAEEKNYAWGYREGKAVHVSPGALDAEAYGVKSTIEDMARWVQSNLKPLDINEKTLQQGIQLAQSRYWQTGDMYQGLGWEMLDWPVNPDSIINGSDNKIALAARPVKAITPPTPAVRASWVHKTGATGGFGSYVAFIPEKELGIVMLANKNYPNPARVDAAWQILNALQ
#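 AmpC (5.3 nM in the dispensed reagent) in 20 mM phosphate pH 7.0 with 0.01% (detergent screen) or 0.0001% Triton X-100 was preincubated with compounds for 15 min at room temperature. Nitrocefin was then added from an 800 uM solution, and hydrolysis was followed at 480 nm.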
# AmpC inh no detg: blocks E. coli AmpC beta-lactamase in detergent-free assay. P00811. AmpC nitrocefin hydrolysis, absorbance 480 nm, 0.0001% Triton. Potency, µM (highest dose often 57.1 µM), inactives show at the top dose activity change, negative = inhibition, actives largely listed as inhibitors. hit rate 0.52% among 330,000. AID 485341;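 note: plate controls were no compound for no effect and no enzyme for full effect; nearly all actives have a fitted effect of over 20% in size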
#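 20 mM phosphate pH 7.0 + 0.01% (detergent screen) or 0.0001% Triton X-100; 5.3 nM AmpC reagent; cpd preinc 15 min RT; nitrocefin (800 uM stock) to start; A480 q20 s × 4 min; Activity was normalised to no-enzyme and no-compound control wells.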
# Tb PYK inh: T. brucei pyruvate kinase inhibition; TbPYK enzyme, Kinase-Glo Plus ATP luminescence, 45 min; hit rate 0.12% among 410,000; Q57TT1; Potency, µM (series often up to 76.8 µM), for the others: at the top dose activity, negative = inhibition, hits mostly inhibitors; note: % is set by controls: 0 for no effect and ±100 for the full control effect; nearly all actives have a fitted effect of over 50% in size
#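 Readout: single end-point luminescence (Kinase-Glo Plus, 10 min). Reaction conditions were TbPYK/substrate plus 130 uM ADP, 45 min at RT, pH 7.2 TEA buffer. No-enzyme wells served as controls, and data were normalized before concentration-response fitting.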
# Sm TGR inh: blocks Schistosoma mansoni thioredoxin glutathione reductase; Q962Y6; purified TGR, DTNB reduction, TNB absorbance 405 nm; Potency, µM (series often up to 114 µM), inactives show at the top dose activity change, negative = inhibition, most hits filed as inhibitors; hit rate 3% among 360,000; note: % is set by controls: 0 for no effect and ±100 for the full control effect; nearly all actives have a fitted effect of over 60% in size
#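 Kinetic colorimetric format: TGR-catalysed, NADPH-driven DTNB reduction monitored via TNB absorbance. Enzyme dispensed at 20 nM; compound exposure 15 min at room temperature before reaction start.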
# Numbers without * were called inactive; ? = inconclusive; nt = not tested or not shown; [ ] = dose if it differs, or a comment. Unless noted, calls come from the whole dose curve; as a rule, active = well fitted curve in the direction sought with a large enough effect; inconclusive = small, poorly fitted or top-dose-only effect, or another doubt; inactive = no such curve, though single readings can be large; an effect the other way counts as inactive or inconclusive. Potency is the fitted concentration of half-maximal effect.
SMILES,RE007 growth inh,SARS PLpro yeast,AmpC inh detg,AmpC inh no detg,Tb PYK inh,Sm TGR inh
CCCCc1[nH]c(=O)c(C#N)c2c1CSC(C)(C)C2,6.6%,-1.2%,?,-23.5%,-4.4%,31.6µM*
CCN1C(=O)/C(=c2\sc3nc(=O)c(Cc4ccccc4)nn3c2=O)c2ccccc21,-20.2%,0.5%,2.3%,-13.1%,-20.5%,3.55µM*
CCN(CC)CCCN1C(=O)C(O)=C(C(=O)c2sc(C)nc2C)C1c1ccc(C)o1 (stereo not drawn),nt,5.1%,3.9%,-5.2%,nt,-29.4%
CN(C)CCCN1C(=O)C(=O)/C(=C(/O)c2ccccc2)C1c1ccccn1 (stereo not drawn),nt,8.7%,?,-11.5%,nt,-19.5%
COc1cc(OC)cc(-c2c(C#Cc3ccsc3)c3cc(-c4ccc5cc[nH]c5c4)ccc3n2C)c1,-7.8%,-0.4%,-7.0%,-30.9%,1.9%,25.1µM*
CC(=O)c1cccc(NC(=O)c2ccc(-n3c(C)nnc3C)cc2)c1,nt,nt,-4.9%,nt,-0.9%,-2.1%
CC(C)(C)C(=O)NCCc1csc2nc(-c3ccc(F)cc3)nn12,nt,nt,9.9%,nt,7.2%,0.8%
CCc1cccc(C)c1NC(=O)Cn1nc(C)c2nn(-c3ccc(Cl)cc3)c(C)c2c1=O,nt,nt,15.6%,nt,3.0%,0.7%
CCCCCC(=O)Cc1cc(O)cc2c1C(=O)Oc1cc(O)c(C(=O)O)c(CCCCC)c1O2,9.2%,1.4%,-1.5%,-44.8%,-1.5%,35.5µM*
COc1cc(OC)c(C2CC(=O)N3CN(c4ccccc4)CSC3=C2C#N)cc1OC (stereo not drawn),8.7%,6.8%,-10.1%,-6.2%,8.91µM*,10µM*
CC(CCc1ccccc1)NC(=O)C(Cc1ccccc1)NS(=O)(=O)c1cccs1 (stereo not drawn),8.3%,8.4%,2.6%,-20.7%,1.1%,5.5%
COc1ccc(/C=N/N2CCN(C)CC2)c(OC)c1OC,0.0%,0.9%,5.0%,-7.9%,0.6%,50.1µM*
COc1ccc(-c2cc(C(=O)NC(C)c3ccccc3)c3cc(C(C)C)ccc3n2)cc1 (stereo not drawn),nt,nt,2.0%,nt,-4.4%,1.0%
CCOc1ccccc1NC(=O)C(=O)c1cc(C)n(-c2ccc(F)cc2)c1C,nt,nt,10.9%,nt,3.3%,-1.6%
CCOC(=O)c1c(N)n(-c2ccc(Cl)c(Cl)c2)c2nc3ccccc3nc12,nt,nt,9.7%,nt,-2.3%,10.7%
COc1ccc(-n2sc3ccc(F)cc3c2=O)cc1,10µM*,-0.2%,-13.6%,-32.9%,?,-7.3%
N#CC(C#N)=C1C=CC=CN1/C(=C\c1ccccc1Cl)C(=O)c1ccccc1,-9.9%,-131.5%,-0.6%,-2.6%,?,0.282µM*
O=c1c(C(c2ccc(F)cc2)c2c(O)nc3n(c2=O)CCCS3)c(O)nc2n1CCCS2,-6.0%,1.4%,-14.5%,-24.3%,-7.5%,1.78µM*
CCc1nnc2c3ccccc3nc(Nc3ccc(C(C)=O)cc3)n12,nt,nt,-3.8%,nt,-1.2%,-6.6%
Cc1ccc(NC(=S)N/N=C2/CCCCc3ccccc32)cc1,-0.4%,-2.9%,-11.4%,?,0.5%,0.9%
CC12CCC(=O)CC1CCC1C2CCC2(C)C1CCC2(C)O (stereo not drawn),nt,nt,nt,nt,-9.6%,nt
CSCCC1C(C#N)=C(N)Oc2n[nH]c(-c3cccs3)c21 (stereo not drawn),-17.4%,-6.1%,-1.3%,-36.6%,-18.2%,12.6µM*
CCN1CCN(C(c2ccc(OC)cc2)c2c(O)cc(C)n(Cc3ccco3)c2=O)CC1 (stereo not drawn),nt,nt,-1.4%,nt,-17.3%,5.62µM*
CCCn1c(=O)c2ccccc2n2c(SCC(N)=O)nnc12,4.5%,-6.0%,?,-8.0%,1.5%,8.1%
O=C(Nc1nc(-c2ccco2)cs1)c1ccccc1,?,-16.4%,-15.2%,-36.1%,-28.6%,-14.6%[11.4 µM]
NC(=O)/C=C/C(=O)Nc1ccc(Cl)cc1,11.2µM*,-33.1%,-0.4%,-13.1%,1.1%,3.55µM*
